# Measured values reported in PubChem BioAssay (NCATS).
# Inconclusive results are not listed. A call without a number means that no potency is given here. Activity calls are given as the source filed them. Unless noted, the call rests on the fitted dose curve; in most records, active means well fitted curve in either direction with a large enough effect (not every such curve was filed as active); inconclusive means small, poorly fitted or top-dose-only effect, or another doubt; inactive means flat fitted curve, though single readings scatter.
# Assays:
# [1] = target: Mitogen-activated protein kinase 10 (Mus musculus) (UniProt Q61831); experiment: JNK3 AlphaScreen Assay (AID 530); conditions: JNK3 lysate, c-Jun phosphorylation; series mostly up to 57.1 µM;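 further: kinase came from lysate of stimulated human HepG2 cells; signal reports phosphorylation of biotinylated GST-cJun 1-79 at Ser73 with 10 µM ATP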
# Summary of the method: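 Room-temperature AlphaScreen kinase assay; pre-activated HepG2 lysate as JNK3 source, biotin-GST-cJun(1-79) substrate, 10 uM ATP, compound 15 min preincubation.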
# [2] = target: 3',5'-cyclic-AMP phosphodiesterase 4B (Homo sapiens) (UniProt Q07343); experiment: qHTS Assay for Inhibitors of PDE-IV (AID 607; active means well fitted activation curve with a large enough effect in the main read-out, with a control signal flat, not every such curve was filed as active); conditions: HEK293 ACTOne CNG channel cells, membrane potential fluorescence; series mostly up to 22.9 µM
# Chain of 3',5'-cyclic-AMP phosphodiesterase 4B (Homo sapiens) (Q07343 whole entry, looked up): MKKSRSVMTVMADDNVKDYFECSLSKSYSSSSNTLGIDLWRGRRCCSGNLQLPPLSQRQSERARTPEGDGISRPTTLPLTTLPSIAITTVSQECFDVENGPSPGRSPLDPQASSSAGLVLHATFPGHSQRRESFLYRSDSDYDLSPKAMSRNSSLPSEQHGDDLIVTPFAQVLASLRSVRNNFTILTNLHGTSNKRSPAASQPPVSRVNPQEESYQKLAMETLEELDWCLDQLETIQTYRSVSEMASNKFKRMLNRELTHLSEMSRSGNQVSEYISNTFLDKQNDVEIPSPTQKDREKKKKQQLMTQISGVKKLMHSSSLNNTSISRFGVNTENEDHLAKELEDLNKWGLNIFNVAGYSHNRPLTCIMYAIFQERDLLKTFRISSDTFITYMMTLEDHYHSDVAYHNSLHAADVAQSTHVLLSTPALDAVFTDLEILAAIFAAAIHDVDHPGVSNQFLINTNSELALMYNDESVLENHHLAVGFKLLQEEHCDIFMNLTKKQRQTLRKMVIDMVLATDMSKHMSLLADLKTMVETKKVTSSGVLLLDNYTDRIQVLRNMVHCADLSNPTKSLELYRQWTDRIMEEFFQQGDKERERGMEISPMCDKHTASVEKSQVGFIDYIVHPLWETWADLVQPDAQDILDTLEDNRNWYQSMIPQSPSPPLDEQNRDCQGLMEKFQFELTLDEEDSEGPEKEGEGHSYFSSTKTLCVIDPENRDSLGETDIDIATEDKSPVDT
# Summary of the method: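 Cell-based read-out of cAMP via a modified cyclic nucleotide-gated channel and membrane potential dye (535/590 nm) in HEK293 cells expressing PDE4 endogenously. Compounds tested up to 22.9 uM final; 100 uM RO 20-1724 reference.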
# [3] = target: Cytochrome P450 2C9 (Homo sapiens) (UniProt P11712); experiment: qHTS Assay for Inhibitors and Substrates of Cytochrome P450 2C9 (AID 883; active means well fitted curve in the direction sought with a large enough effect; an effect the other way counts as inactive or inconclusive; further: potency means the concentration at half of the fitted maximal effect; nearly all actives have a fitted effect of over 60% in size); conditions: recombinant CYP2C9, luciferin-H luminescence, 60 min; series mostly up to 11.4 µM
# Chain of Cytochrome P450 2C9 (Homo sapiens) (P11712 whole entry, looked up): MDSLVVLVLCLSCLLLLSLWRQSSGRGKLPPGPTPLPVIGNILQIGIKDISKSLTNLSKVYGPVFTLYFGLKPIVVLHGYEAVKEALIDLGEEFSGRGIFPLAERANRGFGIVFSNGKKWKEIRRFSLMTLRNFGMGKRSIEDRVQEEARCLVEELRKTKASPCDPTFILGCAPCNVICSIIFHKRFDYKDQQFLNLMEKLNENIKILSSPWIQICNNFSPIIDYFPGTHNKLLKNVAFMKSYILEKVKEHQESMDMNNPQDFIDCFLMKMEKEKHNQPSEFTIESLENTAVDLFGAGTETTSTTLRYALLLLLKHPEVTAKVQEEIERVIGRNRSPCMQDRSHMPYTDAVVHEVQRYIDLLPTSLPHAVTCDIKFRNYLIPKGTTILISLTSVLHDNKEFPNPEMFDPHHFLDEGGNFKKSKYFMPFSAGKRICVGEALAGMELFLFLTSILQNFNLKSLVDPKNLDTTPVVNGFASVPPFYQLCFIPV
# Summary of the method: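 Turnover of Luciferin-H (100uM, KM) by 10nM human CYP2C9 was measured over 60 min at 37C with NADPH regeneration; inhibitors and some substrates reduce luminescence. Data normalized to sulphaphenazole 57uM.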
# [4] = target: Cytochrome P450 3A4 (Homo sapiens) (UniProt P08684); experiment: qHTS Assay for Inhibitors and Substrates of Cytochrome P450 3A4 (AID 884; active means well fitted curve in the direction sought with a large enough effect; an effect the other way counts as inactive or inconclusive; further: potency means the concentration at half of the fitted maximal effect; nearly all actives have a fitted effect of over 50% in size); conditions: recombinant CYP3A4, Luciferin-PPXE luminescence; series mostly up to 57.1 µM
# Chain of Cytochrome P450 3A4 (Homo sapiens) (P08684 whole entry, looked up): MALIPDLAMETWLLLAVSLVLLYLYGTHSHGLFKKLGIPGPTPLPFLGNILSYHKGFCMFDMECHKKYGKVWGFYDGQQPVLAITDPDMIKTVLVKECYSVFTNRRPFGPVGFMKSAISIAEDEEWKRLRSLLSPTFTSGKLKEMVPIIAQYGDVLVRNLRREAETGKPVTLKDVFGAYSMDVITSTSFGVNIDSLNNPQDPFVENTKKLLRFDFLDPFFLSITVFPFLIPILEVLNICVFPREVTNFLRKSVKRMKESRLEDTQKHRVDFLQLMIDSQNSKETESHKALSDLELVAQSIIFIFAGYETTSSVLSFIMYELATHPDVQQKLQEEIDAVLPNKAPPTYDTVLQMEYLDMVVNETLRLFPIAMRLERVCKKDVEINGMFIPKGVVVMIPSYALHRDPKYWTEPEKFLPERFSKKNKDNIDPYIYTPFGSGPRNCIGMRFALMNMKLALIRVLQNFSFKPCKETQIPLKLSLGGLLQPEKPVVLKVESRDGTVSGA
# Summary of the method: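 20 nM human CYP3A4 with 25 uM Luciferin-PPXE (at KM) in 200 mM KPO4, preincubated 10 min with compound; NADPH regeneration started a 60 min RT reaction. Luciferin detected by luminescence, normalized to 57 uM ketoconazole as full inhibition.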
# [5] = target: Cytochrome P450 3A4 (Homo sapiens) (UniProt P08684); experiment: qHTS Assay for Activators of Cytochrome P450 3A4 (AID 885; active means well fitted curve in the direction sought with a large enough effect; an effect the other way counts as inactive or inconclusive; further: nearly all actives have a fitted effect of over 65% in size); conditions: recombinant CYP3A4, Luciferin-PPXE luminescence, 60 min; series mostly up to 57.1 µM
# Summary of the method: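 Signal was normalized against complete inhibition by 57 uM ketoconazole. The reaction used 20nM CYP3A4 with 25uM Luciferin-PPXE, 10-min compound preincubation and a 60-min NADPH-supported step at RT.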
structure (smiles),measurement,setting,value
COC(=O)[C@@]1(Cc2ccccc2)[C@H]2c3cc(C(=O)N(C)C)n(CCSCCO)c3C[C@H]2CN1C(=O)c1ccccc1,outcome,[1],inactive
same,outcome,[2],inactive
COC(=O)[C@@]1(Cc2ccc(OC)cc2)[C@H]2c3cc(C(=O)N(C)C)n(Cc4ccc(O)c(OC)c4)c3C[C@H]2CN1C(=O)c1ccccc1,outcome,[1],inactive
same,outcome,[2],inactive
COC(=O)[C@@]1(Cc2ccc(F)cc2)[C@H]2c3cc(C(=O)N(C)C)n(Cc4nc5ccccc5[nH]4)c3C[C@H]2CN1C(=O)c1ccccc1,outcome,[1],inactive
same,outcome,[2],inactive
CS(=O)(=O)c1ccc(CNC(=O)[C@H]2C[C@@H]2[C@H](NP(=O)(c2ccccc2)c2ccccc2)c2ccccc2)cc1,outcome,[1],inactive
same,outcome,[2],inactive
COC(=O)[C@@]1(Cc2ccccc2)[C@H]2c3cc(C(=O)N(C)C)n(Cc4ccccn4)c3C[C@H]2CN1C(=O)c1ccccc1,outcome,[1],inactive
same,outcome,[2],inactive
COC(=O)[C@@]1(Cc2ccccc2)[C@H]2c3cc(C(=O)N(C)C)n(Cc4ccccc4)c3C[C@H]2CN1C(=O)c1ccccc1,outcome,[1],inactive
same,outcome,[2],inactive
COC(=O)[C@@]1(Cc2ccccc2)[C@H]2c3cc(C(=O)N(C)C)n(C[C@H](O)CO)c3C[C@H]2CN1C(=O)c1ccccc1,outcome,[1],inactive
same,outcome,[2],inactive
COC(=O)[C@@]1(Cc2ccc(OC)cc2)[C@H]2c3cc(C(=O)N4CCCC4)n(CCO)c3C[C@H]2CN1C(=O)c1ccccc1,outcome,[1],inactive
same,outcome,[2],inactive
COC(=O)[C@@]1(Cc2ccc(OC)cc2)[C@H]2c3cc(C(=O)N(C)C)n(Cc4cc(C)n(C)n4)c3C[C@H]2CN1C(=O)c1ccccc1,outcome,[1],inactive
same,outcome,[2],inactive
COCCn1c(C(=O)N2CCCC2)cc2c1C[C@H]1CN(C(=O)c3ccccc3)[C@@](Cc3ccccc3)(C(=O)OC)[C@@H]21,outcome,[1],inactive
same,outcome,[2],inactive
C[C@@H](C(=O)Nc1ccc2ccccc2c1)[C@H]1C[C@]1(C)[C@H](NC(=O)c1ccccc1)c1ccccc1,outcome,[1],inactive
same,outcome,[2],inactive
COC(=O)[C@@]1(Cc2ccccc2)[C@@H]2[C@@H](CC(=O)[C@H]2CC(=O)C(=O)N(C)C)CN1C(=O)c1ccccc1,outcome,[1],inactive
same,outcome,[2],inactive
COC(=O)[C@@]1(Cc2ccc(F)cc2)[C@H]2c3cc(C(=O)N(C)C)n(Cc4ccsc4Br)c3C[C@H]2CN1C(=O)c1ccccc1,outcome,[1],inactive
same,outcome,[2],inactive
C[C@@H](C(=O)Nc1ccc2ccccc2c1)[C@@H]1C[C@@]1(C)[C@@H](NS(=O)(=O)c1ccccc1)c1ccccc1,outcome,[1],inactive
same,outcome,[2],inactive
COC(=O)[C@@H]1C[C@H]1[C@@H](NC(C)=O)c1ccccc1,outcome,[1],inactive
same,outcome,[2],inactive
COC(=O)[C@@]1(Cc2ccc(OC)cc2)[C@H]2c3cc(C(=O)N4CCCC4)n(Cc4ccc(C)c(F)c4F)c3C[C@H]2CN1C(=O)c1ccccc1,outcome,[1],inactive
same,outcome,[2],inactive
Cc1ccc(CNC(=O)[C@H](C)[C@H]2C[C@]2(C)[C@H](NC(=O)OCc2ccccc2)c2ccccc2)c(F)c1F,outcome,[1],inactive
same,outcome,[2],inactive
COC(=O)Cn1c(C(=O)N(C)C)cc2c1C[C@H]1CN(C(=O)c3ccccc3)[C@@](Cc3ccc(OC)cc3)(C(=O)OC)[C@@H]21,outcome,[1],inactive
same,outcome,[2],inactive
COC(=O)C1(CC(C)C)C=C2C(=C(C)C(=O)C2C)CN1 (stereo not drawn),outcome,[1],inactive
same,outcome,[2],inactive
COC(=O)[C@@]1(Cc2ccccc2)[C@H]2c3cc(C(=O)N(C)C)n(Cc4nc5ccccc5[nH]4)c3C[C@H]2CN1C(=O)c1ccccc1,outcome,[1],inactive
same,outcome,[2],inactive
COC(=O)[C@H]1C[C@@H]1[C@H](N)c1ccccc1,outcome,[1],inactive
same,outcome,[2],inactive
Nc1ccccc1C#CCCCCO,outcome,[1],inactive
same,outcome,[2],inactive
COC(=O)[C@@]1(Cc2ccccc2)[C@H]2c3cc(C(=O)N4CCCC4)n(CCSCCO)c3C[C@H]2CN1C(=O)c1ccccc1,outcome,[1],inactive
same,outcome,[2],inactive
C[C@@H](C(=O)NCc1ccccc1)[C@H]1C[C@]1(C)[C@H](NC(=O)OCc1ccccc1)c1ccccc1,outcome,[1],inactive
same,outcome,[2],inactive
COC(=O)[C@@]1(Cc2ccc(OC)cc2)[C@H]2c3cc(C(=O)N(C)C)n(Cc4ccc(C(F)(F)F)nc4)c3C[C@H]2CN1C(=O)c1ccccc1,outcome,[1],inactive
same,outcome,[2],inactive
CC(C)c1ccc2c([Si](C)(C)C)c3c(nc2c1)-c1cccc(=O)n1C3,outcome,[1],inactive
same,outcome,[2],inactive
CC(=O)OCC1C2CC[C@H]3C(OCc4ccc(F)cc4C(F)(F)F)OC[C@]4(C)[C@H]3C2=C(CN4C(=O)OC(C)(C)C)[C@H](C)C1COC(C)=O (stereo partly drawn),outcome,[1],inactive
same,outcome,[2],inactive
COC(=O)[C@@]1(Cc2ccc(F)cc2)[C@H]2c3cc(C(=O)N(C)C)n(CCSCCO)c3C[C@H]2CN1C(=O)c1ccccc1,outcome,[1],inactive
same,outcome,[2],inactive
COC(=O)[C@@]1(Cc2ccc(OC)cc2)[C@H]2c3cc(C(=O)N4CCCC4)n(CCN4CNCC4=O)c3C[C@H]2CN1C(=O)c1ccccc1,outcome,[1],inactive
same,outcome,[2],inactive
CS(=O)(=O)c1ccc(CNC(=O)[C@@H]2C[C@H]2[C@@H](NP(=O)(c2ccccc2)c2ccccc2)c2ccccc2)cc1,outcome,[1],inactive
same,outcome,[2],inactive
COC(=O)[C@@]1(Cc2ccc(OC)cc2)[C@H]2c3cc(C(=O)N(C)C)n(CCSCCO)c3C[C@H]2CN1C(=O)c1ccccc1,outcome,[1],inactive
same,outcome,[2],inactive
COC(=O)[C@@]1(Cc2ccc(F)cc2)[C@H]2c3cc(C(=O)N(C)C)n(Cc4ccc(OC(F)(F)F)cc4)c3C[C@H]2CN1C(=O)c1ccccc1,outcome,[1],inactive
same,outcome,[2],inactive
COC(=O)[C@@]1(Cc2ccccc2)[C@H]2c3cc(C(=O)N(C)C)n(Cc4ccc(OC)c(OC)c4)c3C[C@H]2CN1C(=O)c1ccccc1,outcome,[1],inactive
same,outcome,[2],inactive
C/C(=C\C1CCCCC1)C(NC(=O)c1cccnc1)c1ccc(-c2ccccc2)cc1 (stereo not drawn),outcome,[1],inactive
same,outcome,[2],inactive
COC(=O)[C@@]1(Cc2ccc(OC)cc2)[C@H]2c3cc(C(=O)N4CCCC4)n(C[C@H](O)CO)c3C[C@H]2CN1C(=O)c1ccccc1,outcome,[1],inactive
same,outcome,[2],inactive
COC(=O)[C@@]1(Cc2ccc(F)cc2)[C@H]2c3cc(C(=O)N4CCCC4)n(CCc4c[nH]c5cc(F)ccc45)c3C[C@H]2CN1C(=O)c1ccccc1,outcome,[1],inactive
same,outcome,[2],inactive
COC(=O)[C@@]1(Cc2ccc(OC)cc2)[C@H]2c3cc(C(=O)N(C)C)n(CCF)c3C[C@H]2CN1C(=O)c1ccccc1,outcome,[1],inactive
same,outcome,[2],inactive
CCc1c2c(nc3ccc(OC)cc13)OC(C)C2 (stereo not drawn),outcome,[1],inactive
same,outcome,[2],inactive
C[C@@H](C(=O)Nc1ccc2ccccc2c1)[C@H]1C[C@]1(C)[C@H](NC(=O)c1cccnc1)c1ccccc1,outcome,[1],inactive
same,outcome,[2],inactive
Cc1cc(C(=O)N[C@H](c2ccccc2)[C@@]2(C)C[C@@H]2[C@@H](C)C(=O)Nc2ccc3ccccc3c2)no1,outcome,[1],inactive
same,outcome,[2],inactive
C[C@@H](C(=O)N[C@@H](CO)Cc1ccccc1)[C@H]1C[C@]1(C)[C@H](NC(=O)OCc1ccccc1)c1ccccc1,outcome,[1],inactive
same,outcome,[2],inactive
COc1ccc(NC(=O)CCCCC#Cc2ccccc2)cc1,outcome,[1],inactive
same,outcome,[2],inactive
COC(=O)[C@@]1(Cc2ccc(OC)cc2)[C@H]2c3cc(C(=O)N4CCCC4)n(Cc4ccc(OC(F)(F)F)cc4)c3C[C@H]2CN1C(=O)c1ccccc1,outcome,[1],inactive
same,outcome,[2],inactive
CC(C)=C1C(=O)C(c2ccccc2)=C2CN3C(=O)N(CCc4ccccc4)C(=O)[C@]3(Cc3ccc(C(F)(F)F)cc3)[C@H]21,outcome,[1],inactive
same,outcome,[2],inactive
Cc1c2c(nc3ccccc13)OCC2,outcome,[1],inactive
same,outcome,[2],inactive
COC(=O)[C@@]1(Cc2ccccc2)[C@H]2c3cc(C(=O)N4CCCC4)[nH]c3C[C@H]2CN1C(=O)c1ccccc1,Potency,[3],794 nM (active)
same,Potency,[4],2510 nM (active)
same,Potency,[5],inactive
